Test results: PMC5540273 (PLoS ONE, 2017)

Key:
Settings in all cases: concentration: 1 μM, replicates: in singlicate; n = 1
ASK2 = test system: T1, ASK2
T1 construct: gene MAP3K6

AURKA = test system: AURKA
AURKB = test system: AURKB
AURKC = test system: AURKC
AXL = test system: AXL
BIKE = test system: T2, BIKE
T2 construct: gene BMP2K

BLK = test system: BLK
BMPR1A = test system: BMPR1A
BMPR1B = test system: BMPR1B
BMPR2 = test system: BMPR2
BMX = test system: BMX
BRAF = test system: BRAF
BRK = test system: T3, BRK
T3 construct: gene PTK6

BRSK1 = test system: BRSK1
BRSK2 = test system: BRSK2
BTK = test system: BTK
BUB1 = test system: BUB1
CAMK1B = test system: CAMK1B
CAMK1D = test system: CAMK1D
CAMK1G = test system: CAMK1G
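Note: KINOMEscan kinase panel screen.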

SMILES: Cc1ccc(C(=O)Nc2ccc(Nc3ccnc4cc(-c5nccs5)ccc34)cc2O)cc1.Cl [GW494702]
- %Inh (ASK2): 0%
- %Inh (AURKA): 100%
- %Inh (AURKB): 91.3%
- %Inh (AURKC): 61%
- %Inh (AXL): 9%
- %Inh (BIKE): 9%
- %Inh (BLK): 97%
- %Inh (BMPR1A): 0%
- %Inh (BMPR1B): 0%
- %Inh (BMPR2): 12%
- %Inh (BMX): 18%
- %Inh (BRAF): 1%
- %Inh (BRK): 38%
- %Inh (BRSK1): 0%
- %Inh (BRSK2): 0%
- %Inh (BTK): 100%
- %Inh (BUB1): 35%
- %Inh (CAMK1B): 8%
- %Inh (CAMK1D): 0%
- %Inh (CAMK1G): 15%

SMILES: COc1ccc(Nc2nccc(NCCNC(=O)c3cc4ccccc4s3)n2)cc1 [GSK1379896]
- %Inh (ASK2): 0%
- %Inh (AURKA): 16%
- %Inh (AURKB): 0%
- %Inh (AURKC): 17%
- %Inh (AXL): 14%
- %Inh (BIKE): 4%
- %Inh (BLK): 23%
- %Inh (BMPR1A): 0%
- %Inh (BMPR1B): 0%
- %Inh (BMPR2): 0%
- %Inh (BMX): 17%
- %Inh (BRAF): 0%
- %Inh (BRK): 1%
- %Inh (BRSK1): 6%
- %Inh (BRSK2): 0%
- %Inh (BTK): 0%
- %Inh (BUB1): 9%
- %Inh (CAMK1B): 39%
- %Inh (CAMK1D): 6%
- %Inh (CAMK1G): 0%

SMILES: Cc1ccc(F)c(C(=O)Nc2cccc(-c3nn4ccccc4c3-c3ccnc(Nc4cccc(F)c4)n3)c2)c1F [GSK361061]
- %Inh (ASK2): 27%
- %Inh (AURKA): 29%
- %Inh (AURKB): 4%
- %Inh (AURKC): 59%
- %Inh (AXL): 56%
- %Inh (BIKE): 35%
- %Inh (BLK): 91.3%
- %Inh (BMPR1A): 10%
- %Inh (BMPR1B): 0%
- %Inh (BMPR2): 8%
- %Inh (BMX): 48%
- %Inh (BRAF): 68%
- %Inh (BRK): 74%
- %Inh (BRSK1): 12%
- %Inh (BRSK2): 0%
- %Inh (BTK): 0%
- %Inh (BUB1): 42%
- %Inh (CAMK1B): 0%
- %Inh (CAMK1D): 18%
- %Inh (CAMK1G): 12%

SMILES: Nc1ncc(-c2ccc3nccc(-c4ccncc4)c3c2)cc1S(=O)(=O)N1CCOCC1 [GSK1627798]
- %Inh (ASK2): 0%
- %Inh (AURKA): 0%
- %Inh (AURKB): 0%
- %Inh (AURKC): 6%
- %Inh (AXL): 36%
- %Inh (BIKE): 24%
- %Inh (BLK): 100%
- %Inh (BMPR1A): 0%
- %Inh (BMPR1B): 0%
- %Inh (BMPR2): 0%
- %Inh (BMX): 16%
- %Inh (BRAF): 15%
- %Inh (BRK): 8%
- %Inh (BRSK1): 0%
- %Inh (BRSK2): 0%
- %Inh (BTK): 0%
- %Inh (BUB1): 12%
- %Inh (CAMK1B): 0%
- %Inh (CAMK1D): 36%
- %Inh (CAMK1G): 16%

SMILES: COc1cc(Nc2nccc(N3CCC(NC(=O)Nc4cccc(C(C)=O)c4)C3)n2)cc(OC)c1OC (centres unmarked) [GSK1379753]
- %Inh (ASK2): 0%
- %Inh (AURKA): 83%
- %Inh (AURKB): 57%
- %Inh (AURKC): 77%
- %Inh (AXL): 0%
- %Inh (BIKE): 74%
- %Inh (BLK): 9%
- %Inh (BMPR1A): 0%
- %Inh (BMPR1B): 0%
- %Inh (BMPR2): 9%
- %Inh (BMX): 1%
- %Inh (BRAF): 0%
- %Inh (BRK): 8%
- %Inh (BRSK1): 5%
- %Inh (BRSK2): 0%
- %Inh (BTK): 0%
- %Inh (BUB1): 31%
- %Inh (CAMK1B): 0%
- %Inh (CAMK1D): 20%
- %Inh (CAMK1G): 0%

SMILES: Cn1cc(-c2ccc3c(c2)CCN3C(=O)Cc2cccc(Cl)c2)c2c(N)ncnc21 [GSK2606590]
- %Inh (ASK2): 19%
- %Inh (AURKA): 23%
- %Inh (AURKB): 89%
- %Inh (AURKC): 65%
- %Inh (AXL): 96.3%
- %Inh (BIKE): 18%
- %Inh (BLK): 69%
- %Inh (BMPR1A): 0%
- %Inh (BMPR1B): 0%
- %Inh (BMPR2): 4%
- %Inh (BMX): 4%
- %Inh (BRAF): 11%
- %Inh (BRK): 56%
- %Inh (BRSK1): 7%
- %Inh (BRSK2): 0%
- %Inh (BTK): 0%
- %Inh (BUB1): 0%
- %Inh (CAMK1B): 0%
- %Inh (CAMK1D): 32%
- %Inh (CAMK1G): 25%

SMILES: Nc1n[nH]c2cnc(-c3ccccc3)cc12 [SB-642124]
- %Inh (ASK2): 0%
- %Inh (AURKA): 4%
- %Inh (AURKB): 32%
- %Inh (AURKC): 100%
- %Inh (AXL): 0%
- %Inh (BIKE): 99.4%
- %Inh (BLK): 0%
- %Inh (BMPR1A): 0%
- %Inh (BMPR1B): 53%
- %Inh (BMPR2): 33%
- %Inh (BMX): 5%
- %Inh (BRAF): 7%
- %Inh (BRK): 19%
- %Inh (BRSK1): 13%
- %Inh (BRSK2): 7%
- %Inh (BTK): 0%
- %Inh (BUB1): 44%
- %Inh (CAMK1B): 8%
- %Inh (CAMK1D): 0%
- %Inh (CAMK1G): 10%

SMILES: Fc1ccc(-c2ncn(C3CCNCC3)c2-c2ccnc(Oc3ccc(-c4ccccc4)cc3)n2)cc1 [SB-245391]
- %Inh (ASK2): 12%
- %Inh (AURKA): 53%
- %Inh (AURKB): 39%
- %Inh (AURKC): 0%
- %Inh (AXL): 18%
- %Inh (BIKE): 0%
- %Inh (BLK): 20%
- %Inh (BMPR1A): 18%
- %Inh (BMPR1B): 2%
- %Inh (BMPR2): 46%
- %Inh (BMX): 0%
- %Inh (BRAF): 23%
- %Inh (BRK): 7%
- %Inh (BRSK1): 14%
- %Inh (BRSK2): 16%
- %Inh (BTK): 57%
- %Inh (BUB1): 20%
- %Inh (CAMK1B): 4%
- %Inh (CAMK1D): 30%
- %Inh (CAMK1G): 4%

SMILES: O=C(Nc1n[nH]c2cc(-c3ccoc3)ccc12)C1CC1 [SB-738481]
- %Inh (ASK2): 5%
- %Inh (AURKA): 23%
- %Inh (AURKB): 20%
- %Inh (AURKC): 19%
- %Inh (AXL): 37%
- %Inh (BIKE): 35%
- %Inh (BLK): 0%
- %Inh (BMPR1A): 11%
- %Inh (BMPR1B): 21%
- %Inh (BMPR2): 60%
- %Inh (BMX): 16%
- %Inh (BRAF): 0%
- %Inh (BRK): 0%
- %Inh (BRSK1): 11%
- %Inh (BRSK2): 0%
- %Inh (BTK): 0%
- %Inh (BUB1): 0%
- %Inh (CAMK1B): 0%
- %Inh (CAMK1D): 0%
- %Inh (CAMK1G): 0%

SMILES: FC(F)(F)c1ccc(/C=C/c2cncnc2Nc2ccc3[nH]c(Cc4ccccc4)nc3c2)cc1 [GW709199]
- %Inh (ASK2): 0%
- %Inh (AURKA): 0%
- %Inh (AURKB): 5%
- %Inh (AURKC): 0%
- %Inh (AXL): 0%
- %Inh (BIKE): 0%
- %Inh (BLK): 3%
- %Inh (BMPR1A): 4%
- %Inh (BMPR1B): 0%
- %Inh (BMPR2): 0%
- %Inh (BMX): 0%
- %Inh (BRAF): 0%
- %Inh (BRK): 11%
- %Inh (BRSK1): 3%
- %Inh (BRSK2): 8%
- %Inh (BTK): 19%
- %Inh (BUB1): 0%
- %Inh (CAMK1B): 0%
- %Inh (CAMK1D): 5%
- %Inh (CAMK1G): 0%
